Screens (PubChem BioAssay)
VLA-4 inh – inhibition in a human VLA-4 binding assay. P13612. VLA-4 expressing cells, ligand binding flow cytometry. inhibition, % (about 7 µM as worked out from the volumes in the protocol). 330,000 compounds, 0.2% hits. AID 2557; in the data active means inhibition above about 50%
Mot1-301 SUMO – inhibitors of SUMOylation pathway: yeast Mot1-301 growth rescue. S. cerevisiae Mot1-301 growth rescue, ATP luminescence, 38.5C; percent above DMSO median, 100 means doubled. 320,000 compounds, 1% hits. growth rescue, % at 18.8 µM;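 active means every valid replicate shows activation above 250% relative to neutral control wells; inactive means the rest, any valid replicate at or below 250%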
AHR activator – activators of human aryl hydrocarbon receptor | AID 2796 | 320,000 compounds, 2.5% hits | AHR-responsive luciferase reporter cells, luminescence | activation, % at 5 µM | P35869; in the data active means activation above about 47%
ALR inh – human ALR oxidase inhibition via reduced H2O2. inhibition, % (concentration not given with the values). P55789. purified ALR, DTT oxidation, H2O2 HRP-luminol luminescence. 290,000 compounds, 3.8% hits;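 active means mean replicate inhibition above about 79%, with every replicate also reaching it, limit read from the data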
A1 inh – inhibitors of the anti-apoptotic protein A1, read as caspase activation; MEF A1-2A-BIM cells, Caspase-Glo 3/7 luminescence, 3 h; percent of clofoctol response, vehicle zero; caspase activation, % (concentration not given with the values); 330,000 compounds, 0.066% hits; AID 2462;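 active means over half of replicate activation scores above 10%, or exactly half above 10 with the replicate mean above 10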
Efflux pump inh – antifungal efflux pump inhibition, Nile Red retention; S. cerevisiae Candida pump triplex; inhibition, % at 10 µM; 330,000 compounds, 0.44% hits;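 active means plate passing quality check with inhibition over a set limit, or well fluorescence over plate mean plus 4 SD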;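 further: Nile Red retained in pooled yeast measured as flow cytometry median fluorescence; higher means more Nile Red kept so more efflux inhibition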
AHR act cf – confirmation of human aryl hydrocarbon receptor activators; 2,300 compounds, 87% hits; shares compounds with AHR activator; activation, % at 9 µM; human cells, AHR-responsive luciferase reporter, luminescence; in the data active means activation above about 49%;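 further: HepG2 hepatoma cells carrying a DRE-driven firefly luciferase reporter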
PXR act counter – PXR activation, counter-screen for AHR activators; shares compounds with AHR activator; 2,300 compounds, 88% hits; activation, % at 11.6 µM; cell-based PXR reporter, luciferase luminescence; in the data active means activation above about 11%;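 further: human hepatoma DPX-2 cells expressing full-length human PXR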
Of the large screens only hits and unclear results are named; the others gave an inactive call (follow-up assays come after a bar, where shown). In the library only some 7.2% were active in any assay of this set; here they are far more common.

Brc1ccc(-c2ccc(/C=N/Nc3nc4ccccc4[nH]3)o2)cc1	AHR activator 98 | AHR act cf 121 | PXR act counter 12
CCOC(=O)C1CCCN(C2CC(=O)N(c3ccc(N4C(=O)CC(N5CCCC(C(=O)OCC)C5)C4=O)cc3)C2=O)C1 (centres undefined)	none
O=c1nc(Nc2ccc(Br)cc2)sc2ccc([N+](=O)[O-])cc12	AHR activator 96 | AHR act cf 102
CCOC(=O)c1ncn2c1[C@@H]1CCNC1C(=O)c1cc(OC)ccc1-2 (some centres undefined)	none
COc1ccc(-c2oc3ccccc3c(=O)c2OC(C)=O)cc1	none (no result: ALR inh)
Cc1cc(N)ccc1N=Nc1c(C)n(C)n(-c2ccccc2)c1=O	AHR activator 87.4, ALR inh 99.4 | AHR act cf 118.8 | PXR act counter 24.9
CCOc1cc(C(=O)Nc2cc(C)ccc2OC)ccc1OCC(=O)N1CCCCC1	none
C=CCOC(=O)c1c(C)nc2cc3c(cc2c1C)OCO3	AHR activator 108 | AHR act cf 56 | PXR act counter 53
CSc1ncc(C(=O)Nc2ccc(Cl)cc2)c(C)n1	AHR activator 94 | AHR act cf 100
Cc1cc(C)cc(NC(=S)N2C3CCCC2CC(NC(=O)C2CC2)C3)c1 (centres undefined)	none (no result: ALR inh)
COc1ccc(NC(=O)C2CCCN2C(=O)Oc2ccccc2)cc1 (centres undefined)	none
O=C(c1ccccc1)C1CCN(C(=O)C2CCC(=O)N(Cc3ccccc3F)C2)CC1 (centres undefined)	none
c1ccc(-c2nc3ccccc3c3nncn23)cc1	AHR activator 97 | AHR act cf 123 | PXR act counter 20
Cc1ccc(-c2csc(-c3ccncc3)n2)cc1	AHR activator 79.6 | AHR act cf 96.1 | PXR act counter inactive
COCCCNc1nc(-c2ccncc2)nc2ccccc12	AHR activator 88 | AHR act cf 103 | PXR act counter 56
Cc1ccc(N2C(=O)NC(NC(=O)c3ccc(Cl)cc3)(C(F)(F)F)C2=O)cc1 (centres undefined)	none
Cc1ccc2nc(-c3cccnc3)oc2c1	AHR activator 89 | AHR act cf 106 | PXR act counter 31
O=C1NN=C(c2ccc(Br)cc2)CC1c1ccc(Cl)cc1 (centres undefined)	none
Cc1ccc2c(c1)/C(=C/c1ccco1)C(=O)N2	AHR activator 116 | AHR act cf 99 | PXR act counter 23
Cn1c(=O)n(CCc2ccccc2)c(=O)c2c1nc1n2CCCN1Cc1ccccc1	AHR activator 119 | AHR act cf 83 | PXR act counter 150
O=C(NNC(=O)c1sccc1-n1cccc1)c1ccc(Cl)cc1	AHR activator 90 | AHR act cf 100 | PXR act counter 28
CNc1nc(C)cc(C)c1S(=O)(=O)c1ccc(C)cc1	none
O=C(c1ccc(Cl)cc1Cl)N1CCN(c2ccc(N3CCOCC3)nn2)CC1	none
COc1ccccc1NC(=O)CSc1ccc2nnc(-c3ccncc3)n2n1	none
NC(=O)c1c(NC(=O)c2cccnc2Cl)sc2c1CCCC2	AHR activator 103 | AHR act cf inactive | PXR act counter inactive
COc1ccc(C(=O)CSc2ccc3nnc(-c4cccnc4)n3n2)cc1	AHR activator 83 | AHR act cf 74 | PXR act counter 11
CCCCNC(=O)c1ccc2c(c1)C(=O)N(Cc1ccncc1)C2=O	none (no result: AHR activator)
CCSc1nnc2nc(C)cc(C)n12	none
CC(=O)c1ccc(N2CCN(C(=O)Cc3cccs3)CC2)cc1	none
Cc1cc(=O)[nH]c(-c2ccc(C(F)(F)F)cc2)n1	AHR activator 87 | AHR act cf 114 | PXR act counter 11
C=CCn1c(=O)c(C(=O)NC2CC2)c(O)c2cc(OC)c(OC)cc21	AHR activator 102 | AHR act cf inactive | PXR act counter 30
CN(Cc1ccccc1C#N)S(=O)(=O)c1cccs1	none
N#C/C(=C\c1ccc2c(c1)OCCO2)C(=O)Nc1ccc(C(=O)O)cc1	none (no result: ALR inh)
COc1ccc(-n2c(Cc3cc(=O)[nH]c(=O)[nH]3)nnc2SCC(=O)Nc2ccccc2)cc1	none
CCn1c(SCc2nc3ccccc3[nH]2)nnc1-c1ccc(OC)cc1	none
Cc1nc(SCC(=O)N(C)Cc2ccco2)c2c(C)c(C)sc2n1	AHR activator 92 | AHR act cf 55 | PXR act counter 182
CC(C)c1cccc(C(C)C)c1OC(=O)[C@H]1OC(C(C)(C)C)=C[C@@H]1c1ccccc1	none
Cc1cc(C(=O)NP(=O)(N2CCOCC2)N2CCOCC2)c(C)n1-c1ccc(Br)cc1	none
Cc1ccc2[nH]c3c(=O)n4c(nc3c2c1)SCC4	AHR activator 123.2 | AHR act cf 149.9 | PXR act counter 31.2
Cc1ccccc1OCC(=O)NCCNC(=O)c1ccncc1	none
Fc1ccc(Nc2cccc3nccnc23)cc1	AHR activator 137 | AHR act cf 58 | PXR act counter 13
CC(=O)Oc1ccc(/C(C)=N/N2CCN(Cc3ccc(C)cc3)CC2)cc1	none
CC(=O)/C(=N/Nc1ccc(Br)cc1)Sc1cccc2cccnc12	AHR activator 125.0 | AHR act cf 115.8 | PXR act counter 179.9
COc1ccc(C(=O)Nc2ccc3c(c2)nc(CN2CCCC2)n3C)cc1	none
Cc1cc(C(=O)NNC(=O)C(CCC(N)=O)NS(=O)(=O)c2ccc(Cl)cc2)c(C)o1 (centres undefined)	none
COc1ccc(CCNC(=O)NCCc2c[nH]c3ccccc23)cc1OC	none
Nc1nc(/C=C/c2ccc(F)cc2)nc(-c2ccccc2O)n1	AHR activator 109 | AHR act cf 136 | PXR act counter 18
COc1ccc(Cc2c(O)nc(SCC(C)C)[nH]c2=O)cc1	none
N#CC1=C(N)Oc2n[nH]c(-c3ccc(F)cc3)c2C1c1ccncc1 (centres undefined)	AHR activator 105.6 | AHR act cf 103.5 | PXR act counter 17.7
CNC(=O)COC(=O)C1CCN(S(=O)(=O)c2ccc3c(c2)OCCO3)CC1	none (no result: ALR inh)
CC(=O)Nc1c(O)nc(SCC(=O)Nc2nnc(SCc3ccccc3)s2)[nH]c1=O	none
O=C(Nc1cc(F)c(Br)cc1F)c1ccc(Cl)cc1	AHR activator 83 | AHR act cf 98 | PXR act counter 31
COCCn1c(C)cc(/C=C2/NC(=O)N(c3cccc(Cl)c3)C2=O)c1C	AHR activator 122 | AHR act cf inactive | PXR act counter 74
O=C(N/N=C\c1ccccc1)c1sccc1-n1cccc1	AHR activator 82 (no result: ALR inh) | AHR act cf 127 | PXR act counter 25
O=C1Nc2ccccc2C1c1ncc(C(F)(F)F)cc1Cl (centres undefined)	AHR activator 90 (no result: ALR inh) | AHR act cf inactive | PXR act counter 21
